AmpC inh detg: blocks E. coli AmpC beta-lactamase in detergent assay; Potency, µM (doses to about 114 µM), for inactives: at the highest dose activity change, negative = inhibition, usual class: inhibitors; hit rate 0.041% among 370,000; AID 485294; AmpC hydrolysis of nitrocefin, absorbance 480 nm, 0.01% Triton; P00811;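 note: 0% = no-compound wells and -100% = no-enzyme wells; nearly all actives have a fitted effect of over 25% in size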
Target sequence (P00811 whole entry, looked up): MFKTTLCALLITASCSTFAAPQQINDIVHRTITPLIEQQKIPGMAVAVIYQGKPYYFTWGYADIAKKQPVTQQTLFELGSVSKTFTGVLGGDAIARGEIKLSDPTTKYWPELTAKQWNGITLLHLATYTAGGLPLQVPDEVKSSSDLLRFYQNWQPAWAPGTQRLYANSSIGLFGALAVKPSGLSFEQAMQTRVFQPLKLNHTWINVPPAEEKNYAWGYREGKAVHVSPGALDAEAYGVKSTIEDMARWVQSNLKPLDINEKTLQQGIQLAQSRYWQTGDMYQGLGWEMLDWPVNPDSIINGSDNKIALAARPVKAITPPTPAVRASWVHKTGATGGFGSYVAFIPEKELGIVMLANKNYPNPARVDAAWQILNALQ
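20 mM phosphate pH 7.0 + 0.01% (detergent screen) or 0.0001% Triton X-100; 5.3 nM AmpC reagent; cpd preinc 15 min RT; nitrocefin (800 uM stock) to start; A480 q20 s × 4 min; Activity was normalised to no-enzyme and no-compound control wells.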
AMA1-RON2 inh: inhibitors of Plasmodium falciparum AMA1-RON2 interaction | AlphaScreen AMA1-biotinylated RON2 peptide binding | Potency, µM (highest dose often 58.2 µM), without a hit: top-dose activity change, negative = inhibition, actives largely listed as inhibitors | hit rate 0.2% among 360,000 | AID 720542;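 note: 0% = vehicle wells and -100% = peptide control; nearly all actives have a fitted effect of over 45% in size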
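AMA1 (3D7) with his tag at 25 nM final met compounds first, then biotinylated RON2 peptide at 25 nM; detection used donor plus acceptor beads, 10 µg/mL apiece, read by AlphaScreen after 30 min at room temperature.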
AmpC no deterg: blocks E. coli AmpC beta-lactamase in detergent-free assay | P00811 | AmpC nitrocefin hydrolysis, absorbance 480 nm, 0.0001% Triton | Potency, µM (doses to about 57.1 µM), without a hit: top-dose activity change, negative = inhibition, most hits filed as inhibitors | hit rate 0.52% among 330,000 | AID 485341;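 note: plate controls were no compound for no effect and no enzyme for full effect; nearly all actives have a fitted effect of over 20% in size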
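AmpC (5.3 nM in the dispensed reagent) in 20 mM phosphate pH 7.0 with 0.01% (detergent screen) or 0.0001% Triton X-100 was preincubated with compounds for 15 min at room temperature. Nitrocefin was then added from an 800 uM solution, and hydrolysis was followed at 480 nm.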
Pf growth 48h: P. falciparum growth inhibition at 48 hours (one generation); P. falciparum luciferase growth in erythrocytes, 48 h; Potency, µM (series often up to 28.7 µM), without a hit: at the highest dose activity change, negative = inhibition, actives largely listed as inhibitors; hit rate 5.9% among 310,000
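Luciferase-expressing parasites in RBCs, 2% Hct / 0.1% parasitemia final; RPMI 1640 + 0.5% Albumax; 37 C, 5% CO2, one generation; luminescence read-out, lower signal = inhibition.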
HCV inh: HCV inhibition. Potency, µM (top dose mostly 41.8 µM), for the others: at the top dose activity change, negative = inhibition, most hits filed as inhibitors. hit rate 3.4% among 340,000. Huh7.5.1 HCVcc-Cre infection, luciferase reporter, 44 h
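Whole-lifecycle infectious HCVcc-Cre system; cells 1,000/well, compound then virus (~0.5 moi) added 4 h after plating, 44 h culture. Luciferase read 15 sec following 15 min substrate incubation, room temp.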
Pf growth 96h: P. falciparum growth inhibition at 96 hours; P. falciparum luciferase reporter growth, 96 h; Potency, µM (series often up to 28.7 µM), for the others: top-dose activity change, negative = inhibition, most hits filed as inhibitors; AID 504834; hit rate 6.9% among 320,000
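Readout is luminescence from an integrated firefly luciferase in P. falciparum. Red cells, 2% hematocrit and 0.05% parasitemia final, were cultured with compound through two parasite generations (96 hours) at 37 C, 5% CO2.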
An asterisk follows results filed as active; ? = inconclusive; . = not tested or not shown; [ ] = remark or other dose. This is a sample that favours compounds with a hit; in the whole collection about 11% have one here. Calls come from the whole dose curve; as a rule, active = well fitted curve in the direction sought with a large enough effect; inconclusive = small, poorly fitted or top-dose-only effect, or another doubt; inactive = no such curve, though single readings can be large; an effect the other way counts as inactive or inconclusive. Unless noted, % is set by controls: 0 for no effect and ±100 for the full control effect; potency is the fitted concentration of half-maximal effect.

SMILES	AmpC inh detg	AMA1-RON2 inh	AmpC no deterg	Pf growth 48h	HCV inh	Pf growth 96h
COc1ccc(/C=C/C(=O)NC(=S)NNC(=O)c2cccnc2)cc1	-1%	50%	-9%	21%	10%	?
CCOC(=O)[C@@H]1[C@H]2COc3ccc(Br)cc3[C@@H]2N2C(=O)N(c3ccc(C(F)(F)F)cc3)C(=O)[C@@]12C	?	-4%	-6%	?	-15%	9.3µM*
COc1ccc(OC)c(C2Nc3nc4ccccc4n3C(C)=C2C(=O)Nc2ccc(C)cc2C)c1 (centres undefined)	-3%	1%	19%	7.4µM*	-20%	.
O=C(Nc1c2c(nn1-c1ccc(Cl)cc1)CS(=O)(=O)C2)c1ccccc1F	0%	.	.	.	.	.
COCCNC(=O)C1CC(c2cccc(OC)c2)=NO1 (centres undefined)	4%	12%	-24%	17%	17%	-20%
Cc1ccc(CCNS(=O)(=O)c2cc3c(cc2C)NC(=O)CO3)cc1	?	22%	-17%	-7%	-28%	53%
CCCCC1CCC(C(=O)N2CC(=O)Nc3ccc(F)cc3C2c2ccc(F)cc2)CC1 (centres undefined)	17%	.	.	.	.	.
COc1ccc(-c2csc(N(CCCN(C)C)C(=O)c3ccc(C(C)(C)C)cc3)n2)cc1	-3%	?	82%	13µM*	-19%	16%
CCCCCCCCCCCCCCCCCCOC[C@H](COP(=O)([O-])OCC[N+](C)(C)C)OC	.	.	.	1%	.	-17%
COc1cc2ncnc(NCc3ccc(F)cc3)c2cc1OC	-18%	0%	-41%	.	?	10µM*
Cc1nnc(N2CCN(C(=O)Nc3cccc(C(F)(F)F)c3)CC2)c2nn(-c3ccccc3)c(C)c12	-4%	.	.	.	.	.
COc1ccc(-c2cnnc(N/N=C/c3ccc(O)c(O)c3)n2)cc1	?	-23%	-16%	1.7µM*	-28%	63%
CCOC(=O)c1cc(CC)sc1NC(=O)CCC(=O)O	0%	8%	-8%	-4%	9%	.
CCc1ccc(-n2nc(C)c3c(C(=O)Nc4cc(C)c(Cl)cc4OC)cc(C)nc32)cc1	19%	.	.	.	.	.
O=C(Nc1ccc(Oc2ccccc2)nc1)C1CCCCN1Cc1cccc(O)c1 (centres undefined)	1%	4%	-23%	?	?	5.9µM*
O=C(/C=C/c1ccc(F)cc1)Nc1cccc(S(=O)(=O)N2CCOCC2)c1	.	-4%	-15%	.	10µM*	.
CCOC(=O)c1ccc(Cl)c(NC(=O)c2ccc(-c3ccccc3)cc2)c1	3%	0%	-10%	32%	-4%	0%
O=C1C2C(c3ccccc3)CC=CC2[C@H](c2ccc(C(F)(F)F)cc2)N1Cc1ccccc1 (some centres undefined)	5%	-10%	-20%	3.3µM*	-18%	?
COc1ccc(-n2cc(C(=O)NCc3ccc(Cl)cc3)c3ccccc3c2=O)cc1	1%	.	.	.	.	.
O=C(NNc1c2ccccc2nc2ccccc12)C12CC3CC(CC(C3)C1)C2	-4%	-1%	54%	?	8%	13µM*
CCOC(=O)c1c(NC(=O)CSc2nnc3c(n2)[nH]c2ccccc23)sc2c1CCN(C)C2	.	2%	.	.	7.1µM*	.
O=C1c2ccccc2CCC12N=NCC2c1ccc(Br)cc1 (centres undefined)	0%	-19%	-1%	.	3%	2.3µM*
COc1ccc(OC)c(NC(=O)N(C)CCc2c(C)nn(C)c2C)c1	11%	.	.	.	.	.
C=C(C)CSc1nc2c(cc1C#N)CCC2	?	25%	-24%	-3%	?	15µM*
COc1ccc(CCn2c(-c3cc([N+](=O)[O-])cc([N+](=O)[O-])c3)nc3nc4ccccc4nc32)cc1	-12%	-7%	-20%	?	-3%	0.74µM*
SMILES	AmpC inh detg	AMA1-RON2 inh	AmpC no deterg	Pf growth 48h	HCV inh	Pf growth 96h
O=C(CN(CC1CCCO1)C(=O)CCC(=O)Nc1nccs1)NCC1CCCO1 (centres undefined)	-17%	-2%	3%	0%	-1%	13µM*
CCN1CCN(c2ccc(S(=O)(=O)N3CCCCC3)cc2NC(=O)CCNC(C)=O)CC1	.	8%	.	.	0%	.
CSc1nc(Nc2ccc(C)cc2)c(C#N)c(-c2ccccc2)n1	2%	.	.	.	.	.
Cc1cccc(N(Cc2cc(=O)[nH]c3ccccc23)C(=O)CCl)c1	0%	-7%	-7%	?	?	?
Cc1ccc(C)c2sc(NC(=O)c3ccc(S(=O)(=O)N4CCC(C)CC4)cc3)nc12	19%	.	.	.	.	.
O=C(NCCc1ccc(F)cc1)c1cccc(NC(=O)c2ccccc2)c1	0%	21%	-34%	-12%	22µM*	?
Cc1ccc2oc(=O)c3cnn(CC(=O)NCCN(C)C)c3c2c1	-8%	9%	-18%	-1%	4%	-28%
COc1ccc(-c2nnc(SCC(=O)Nc3cccc(F)c3)s2)cc1	0%	.	.	.	.	.
Cc1ccc2c(c1)C1CN(C)CCC1N2Sc1ccccc1[N+](=O)[O-] (centres undefined)	7%	?	154%	?	-11%	10µM*
COc1ccc(Nc2ccc(S(=O)(=O)N3CCCCC3)cc2[N+](=O)[O-])cc1	-4%	?	-14%	-15%	?	-25%
COc1ccc(C(=O)CSc2nnc(C3CCCCC3)n2N)c(OC)c1	3%	8%	50%	0%	10µM*	9.3µM*
CC(=NNC(=S)Nc1ccccc1)c1ccccn1	.	-42%	.	.	.	.
CCCn1ncc(CN2CCCC(C(=O)c3cccc(OC(C)C)c3)C2)c1C (centres undefined)	-8%	-4%	77%	13µM*	-17%	12µM*
COCCSc1nc(N)c2c3c(sc2n1)CN(C)CC3	-5%	17%	-14%	5.2µM*	7%	3.7µM*
COc1ccc(-c2ccc3oc(-c4ccc(OC)cc4)c(C#CCO)c3c2)cc1	.	11%	.	.	?	.
COc1cccc(NC(=O)Cn2c(=O)n(CCc3ccc(OC)c(OC)c3)c(=O)c3ccccc32)c1	-10%	.	.	.	.	.
COc1ccc(OCCCC(=O)Nc2cc(S(=O)(=O)N3CCCCC3)ccc2OC)cc1	?	-4%	1%	12µM*	?	9.3µM*

Screening data from PubChem BioAssay.
